Data as given in PubChem BioAssay (EPA / NIEHS).
The source made the active and inactive calls. How the source made its calls: active means hit-call score of the fitted dose curve at least 0.9, where 1 is the maximum; inactive means score below 0.9.

biological target: Transcriptional activator Myb (Homo sapiens) (UniProt P10242); assay: ATG_Myb_CIS: Attagene CIS-FACTORIAL HepG2 Assay for human Myeloblastosis (Myb) Proto-Oncogene Transcription Factor (AID 2282986); conditions: HepG2 Attagene CIS-FACTORIAL Myb reporter transcription; actives raise or lower the signal
Sequence (P10242 whole entry, looked up): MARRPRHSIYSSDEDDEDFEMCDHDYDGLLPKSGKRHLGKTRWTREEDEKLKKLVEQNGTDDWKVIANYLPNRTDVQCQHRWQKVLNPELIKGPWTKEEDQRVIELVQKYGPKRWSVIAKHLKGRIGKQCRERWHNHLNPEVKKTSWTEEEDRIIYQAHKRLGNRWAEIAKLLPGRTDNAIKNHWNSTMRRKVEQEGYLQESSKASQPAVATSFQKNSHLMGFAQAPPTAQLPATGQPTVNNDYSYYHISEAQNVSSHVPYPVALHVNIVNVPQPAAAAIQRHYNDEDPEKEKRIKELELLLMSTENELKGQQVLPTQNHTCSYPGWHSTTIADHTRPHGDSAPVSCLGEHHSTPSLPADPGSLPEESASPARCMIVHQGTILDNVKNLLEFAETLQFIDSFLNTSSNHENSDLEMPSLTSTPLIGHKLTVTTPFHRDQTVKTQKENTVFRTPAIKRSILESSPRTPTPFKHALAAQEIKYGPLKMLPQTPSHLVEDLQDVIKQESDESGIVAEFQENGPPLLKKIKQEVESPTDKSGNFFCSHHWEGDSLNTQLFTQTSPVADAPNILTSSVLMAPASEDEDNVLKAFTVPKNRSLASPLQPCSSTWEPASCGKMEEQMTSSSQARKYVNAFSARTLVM
Procedure, shortened: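 Using HepG2 liver cells bearing transiently transfected cis-promoter reporter constructs, the assay measures induction or loss of reporter mRNA after 24 hours of dosing. Detection used fluorescently labeled RT-PCR products separated by capillary electrophoresis.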

| Compound | outcome |
| --- | --- |
| COCCC(=O)OC | inactive |
| O=C(c1ccccc1)c1ccc(Cl)cc1 | inactive |
| CCn1c2ccccc2c2ccccc21 | inactive |
| CC(O)C#CC(C)O (stereo unspecified) | inactive |
| Brc1ccccn1 | inactive |
| CC(C)OC=O | inactive |
| O=C(Cl)C(F)(F)C(F)(F)C(F)(F)C(F)(F)C(F)(F)C(F)(F)C(F)(F)F | inactive |
| NC(=O)C(F)(F)C(F)(F)C(F)(F)C(F)(F)C(N)=O | inactive |
| O=C1OC(=O)c2ccc3c4c(ccc1c24)C(=O)OC3=O | inactive |
| CC(C)(C)C(=O)C1C(=O)c2ccccc2C1=O | inactive |
| O=C(F)C1(F)C(F)(F)C(F)(F)C(F)(F)C(F)(F)C1(F)F | inactive |
| OCCCCC(F)(F)C(F)(F)C(F)(F)C(F)(F)F | inactive |
| CCN(CC)c1ccc(C=O)cc1 | inactive |
| N#Cc1ccccc1O | inactive |
| Nc1cccnc1N | inactive |
| O=C=Nc1cccc2c(N=C=O)cccc12 | inactive |
| O=S(=O)(Cl)C(F)(F)C(F)(F)C(F)(F)C(F)(F)C(F)(F)C(F)(F)C(F)(F)C(F)(F)F | inactive |
| C#CC(O)CCC (stereo unspecified) | inactive |
| CC1=CC2C3C=CC(C3)C2C1C (stereo unspecified) | inactive |
| O=C1C=CC(=O)N1c1ccccc1 | inactive |
| CC(C)Nc1ccc(NC(C)C)c2c1C(=O)c1ccccc1C2=O | inactive |
| NC(=O)C(F)(F)C(F)(F)C(F)(F)C(F)F | inactive |
| CC1=CCC(=O)O1 | inactive |
| O=C(O)C(F)(F)OC(F)(F)C(F)(F)OC(F)(F)C(F)(F)OC(F)(F)F | inactive |
| CC(C)OC(=O)COc1ccc(Cl)cc1Cl | inactive |
| OCC(F)(F)C(F)(F)C(F)(F)CO | inactive |
